Assay results: the supplement of paper PMC11219838
Unmarked numbers belong to inactive results.

Each compound was assayed on Meloidogyne hapla J2 (assay: proportion of mobile M. hapla J2 relative to DMSO control (fraction of DMSO control); higher = more viable, less nematicidal, active = 0.7 or less). Conditions: 60 µM; 5 days; temperature: 20 °C.
Description: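 DODA library (846 commercial 1,3,4- and 1,2,4-oxadiazole compounds plus commercial nematicide controls) screened at a single dose of 60 µM (0.6% DMSO) in 96-well plates, two biological replicates. Read-outs: C. elegans N2 L1 survival/reproduction score at day 6, 20 °C (0: 0-10 worms, 1: 11-20, 2: 21-50, 3: >50, 4: overgrown/starved). C. elegans daf-2 dauer, D. dipsaci and M. hapla J2 mobility at day 5, 20 °C, and P. penetrans mobility at day 5, 20 °C, each relative to DMSO controls. M. hapla egg hatching at day 12, 25 °C, relative to the mean of 8 DMSO wells on the same plate.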

SMILES | proportion of mobile M. hapla J2
CNC(=O)O/N=C(\SC)C(=O)N(C)C [oxamyl] | 0.936
CC(C)NC(=O)N1CC(=O)N(c2cc(Cl)cc(Cl)c2)C1=O [iprodione] | 1.03
O=C(NCCc1ncc(C(F)(F)F)cc1Cl)c1ccccc1C(F)(F)F [fluopyram] | 0.653 (active)
CC[C@H](C)[C@H]1O[C@]2(C=C[C@@H]1C)C[C@@H]1C[C@@H](C/C=C(\C)[C@@H](O[C@H]3C[C@H](OC)[C@@H](O[C@H]4C[C@H](OC)[C@@H](O)[C@H](C)O4)[C@H](C)O3)[C@@H](C)/C=C/C=C3\CO[C@@H]4[C@H](O)C(C)=C[C@@H](C(=O)O1)[C@]34O)O2.CO[C@H]1C[C@H](O[C@H]2[C@H](C)O[C@@H](O[C@@H]3/C(C)=C/C[C@@H]4C[C@@H](C[C@]5(C=C[C@H](C)[C@@H](C(C)C)O5)O4)OC(=O)[C@@H]4C=C(C)[C@@H](O)[C@H]5OC/C(=C\C=C\[C@@H]3C)[C@]54O)C[C@@H]2OC)O[C@@H](C)[C@@H]1O [abamectin] | 1.03
